Compound activity (PubChem)
Many of the other results were omitted from the sample, so hits are more common in it than they were.
IDE exosite inh = insulin-degrading enzyme (human) exo-site inhibition. purified IDE, FL-6b probe fluorescence polarization; stronger effect = lower value. z-score at 20 µM. 17,000 compounds, 6.3% hits. AID 1259349;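 active means z-score of -3 or lower, meaning strong loss of probe binding signal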;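 further: His-tagged human IDE residues 42-1019 made in E. coli with 30 nM FL-6b probe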
Target sequence (P14735 42-1019 limits assumed): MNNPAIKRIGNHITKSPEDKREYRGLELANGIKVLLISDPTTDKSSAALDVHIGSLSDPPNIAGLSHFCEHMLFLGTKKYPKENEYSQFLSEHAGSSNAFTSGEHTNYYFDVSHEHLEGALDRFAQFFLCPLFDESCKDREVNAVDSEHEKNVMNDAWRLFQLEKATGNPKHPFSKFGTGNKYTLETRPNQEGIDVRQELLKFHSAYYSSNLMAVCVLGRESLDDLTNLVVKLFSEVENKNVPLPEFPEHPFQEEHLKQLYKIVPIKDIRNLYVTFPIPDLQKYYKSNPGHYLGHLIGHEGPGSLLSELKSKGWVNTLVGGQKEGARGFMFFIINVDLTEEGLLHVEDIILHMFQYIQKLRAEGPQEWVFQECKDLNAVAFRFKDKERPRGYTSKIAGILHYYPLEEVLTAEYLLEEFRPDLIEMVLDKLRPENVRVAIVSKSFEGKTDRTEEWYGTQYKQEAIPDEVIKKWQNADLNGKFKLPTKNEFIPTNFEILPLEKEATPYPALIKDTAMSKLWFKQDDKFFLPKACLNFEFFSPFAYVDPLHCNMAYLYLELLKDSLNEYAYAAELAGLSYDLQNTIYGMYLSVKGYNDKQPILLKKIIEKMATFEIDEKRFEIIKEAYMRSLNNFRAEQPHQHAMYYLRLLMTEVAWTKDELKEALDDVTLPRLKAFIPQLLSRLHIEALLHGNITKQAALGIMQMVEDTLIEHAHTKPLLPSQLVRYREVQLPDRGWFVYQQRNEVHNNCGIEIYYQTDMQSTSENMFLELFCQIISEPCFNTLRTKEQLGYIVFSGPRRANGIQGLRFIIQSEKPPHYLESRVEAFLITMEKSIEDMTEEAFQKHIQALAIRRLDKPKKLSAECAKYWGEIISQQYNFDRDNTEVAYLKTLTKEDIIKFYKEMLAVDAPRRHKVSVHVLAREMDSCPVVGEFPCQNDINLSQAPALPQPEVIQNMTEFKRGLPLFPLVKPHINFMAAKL
Numbers without * were called inactive.

SMILES	IDE exosite inh
O=C1N[C@H](Cc2ccccc2)COCc2cnnn2CC[C@@H]1Cc1ccc(-c2ccccc2)cc1	1.2
O=C(c1ccncc1)N1CC(=O)N2[C@H](CO)[C@@H](c3ccc(/C=C/c4ccccc4)cc3)[C@H]2C1	-1.2
Cn1cnc(S(=O)(=O)N2CCCCN3[C@H](CO)[C@H](c4ccc(-c5cccc(F)c5)cc4)[C@H]3C2)c1	-1.3
O=C(Cc1ccccc1)N1CC(=O)N2[C@H](CO)[C@H](c3ccc(-c4cccc(F)c4)cc3)[C@@H]2C1	0.84
C/C=C/c1ccc([C@H]2[C@H](CO)N3C(=O)CN(C(=O)NC4CCCCC4)C[C@@H]23)cc1	-0.68
N#C[C@@H]1[C@H](c2ccccc2-c2ccccc2F)[C@H](CO)N1C(=O)c1cccc(F)c1	0.18
CCCNC(=O)N1CC2(C1)[C@@H](c1ccccc1)[C@@H](CO)N2CC1CCOCC1	-0.21
COc1ccc2c3c(n(C)c2c1)[C@H](CO)N(Cc1ccc(Cl)cc1)CC31CN(C(=O)NC(C)C)C1	0.86
COc1cccc(C#Cc2ccc([C@@H]3[C@H](CO)N4C(=O)CN(C(C)=O)C[C@@H]34)cc2)c1	-15*
C[C@H](NC(=O)C[C@@H]1C=C[C@H](NC(=O)c2cccnc2)[C@@H](CO)O1)c1ccccc1	1.2
C[C@@H]1CN([C@@H](C)CO)C(=O)c2cc(NC(=O)Nc3ccccc3)ccc2O[C@@H](C)CCCCO[C@@H]1CN(C)C(=O)Nc1ccccc1	0.66
CCC(=O)N1CC(=O)N2[C@H](CO)[C@H](c3ccc(C#Cc4cccc(F)c4)cc3)[C@@H]2C1	-7*
COc1ccc(-c2ccc([C@@H]3[C@H](CO)N4CCCCN(C(=O)NC(C)C)C[C@@H]34)cc2)cc1	-5.6*
CC(=O)N1CCCCN2[C@H](C1)[C@H](c1ccc(-c3ccncc3)cc1)[C@@H]2CO	4.1
COc1ccc2c3c(n(C)c2c1)[C@@H](CO)N(C(=O)c1ccncc1)CC31CN(C(C)=O)C1	0.46
COc1ccc(-c2ccc3n(c2=O)C[C@H]2[C@H](CO)[C@@H](C(=O)N4CCOCC4)N[C@@H]32)cc1	0.9
Cc1ccccc1-c1ccc([C@H]2[C@H](CO)N3CCCCN(C(=O)Nc4ccccc4)C[C@@H]23)cc1	-3.9*
O=C(Nc1cc(F)ccc1F)N1CC(=O)N2[C@H](CO)[C@@H](c3ccc(/C=C/c4ccccc4)cc3)[C@@H]2C1	0.83
COc1ccccc1-c1ccc([C@@H]2[C@H](CO)N3CCCCN(S(=O)(=O)c4cn(C)cn4)C[C@@H]23)cc1	-13*
CCCC#Cc1ccc([C@@H]2[C@H]3CN(C(=O)c4cccc(F)c4)CC(=O)N3[C@H]2CO)cc1	2
C/C=C/c1ccc([C@H]2[C@@H](CO)N(C(=O)c3ccccc3)C23CN(C(C)=O)C3)cc1	-1.6
C[C@H](CO)N1C[C@H](C)[C@H](CN(C)C(=O)[C@H](Cc2ccccc2)N(C)C)OCc2ccccc2-c2c(n(C)c3ccccc23)C1=O	-1.3
CN(C)CC(=O)N1[C@@H](CO)[C@H](c2ccccc2)C12CN(C(=O)c1ccc(F)cc1)C2	0.64
N#C[C@H]1[C@@H](c2ccc(-c3ccccc3F)cc2)[C@@H](CO)N1C(=O)C1CCC1	-0.81
COCC#Cc1ccc([C@H]2[C@@H](CO)N3C(=O)CN(C(=O)Nc4ccccc4F)C[C@H]23)cc1	1.5
SMILES	IDE exosite inh
Cc1cccc(-c2ccc([C@H]3[C@H]4CN(C(=O)Cc5ccccn5)CC(=O)N4[C@H]3CO)cc2)c1	-4.5*
N#C[C@H]1[C@@H](c2ccccc2-c2cccc(F)c2)[C@@H](CO)N1C(=O)C1CCCCC1	1.2
COCC(=O)N1CC2(C1)CN(C(=O)Nc1ccccc1F)[C@@H](CO)c1[nH]c3cc(OC)ccc3c12	-1
CO[C@@H]1CC[C@H]2CCN(C)C(=O)CCCN(C)C(=O)c3cc(C#N)ccc3OC[C@@H]1O2	0.42
O=C(NC1CCCC1)N1CCCCN2[C@@H](CO)[C@H](c3ccc(-c4cccnc4)cc3)[C@@H]2C1	-2.9
C/C=C/c1ccc([C@H]2[C@@H](CO)N(C(=O)CC)[C@H]2CNC(=O)c2ccncc2)cc1	0.46
COCC#Cc1ccc([C@H]2[C@H](CO)N3C(=O)CN(C(=O)c4cccnc4)C[C@@H]23)cc1	5.4
CC(C)NC(=O)N1CCCCN2[C@@H](CO)[C@@H](c3ccc(C#Cc4ccccc4F)cc3)[C@@H]2C1	-3.1*
O=C(C1CCCCC1)N1CC(=O)N2[C@H](CO)[C@@H](c3ccc(C#CCc4ccccc4)cc3)[C@@H]2C1	-2.7
COc1ccc2c3c(n(C)c2c1)[C@@H](CO)N(C)CC31CN(S(=O)(=O)c2cccc(C)c2)C1	-1.9
CO[C@H]1CC[C@H]2CCN(C)C(=O)[C@@H](C)N(C)C(=O)c3cccc(C#N)c3OC[C@H]1O2	1.4
Cc1cccc(-c2ccc(C3[C@@H]4CN(C(=O)Nc5ccccc5)C[C@H]3N4)cc2)c1 (stereo partly specified)	-4.3*
CS(=O)(=O)N1[C@@H](C#N)[C@H](c2ccc(-c3ccccc3F)cc2)[C@@H]1CO	-5.2*
C[C@@H]1CN([C@H](C)CO)C(=O)c2cc(NS(=O)(=O)c3cn(C)cn3)ccc2O[C@@H]1CN(C)S(=O)(=O)c1ccc(F)cc1	0.72
COc1ccc2c3c(n(C)c2c1)[C@@H](CO)NCC31CCN(S(=O)(=O)c2cccc(C)c2)CC1	1.1
CCS(=O)(=O)Nc1ccc2c(c1)C(=O)N(C)[C@H]1CC[C@H](CC(=O)NCCCN3CCOCC3)O[C@@H]1CO2	0.45
Cc1ccccc1-c1ccc(C2[C@H]3CNC[C@@H]2N3Cc2ccc3c(c2)OCO3)cc1 (stereo partly specified)	-0.77
O=C(c1cnccn1)N1CC(=O)N2[C@H](CO)[C@@H](c3ccc(-c4cccc(F)c4)cc3)[C@@H]2C1	-3.7*
OC[C@H]1[C@H](c2ccc(/C=C/c3ccccc3)cc2)[C@@H]2CN(Cc3cccnc3)CCCCN12	-2.4
C[C@H]1CC(=O)N[C@H](c2ccccc2)C/C=C\C[C@H](c2ccc3c(c2)OCO3)NC1=O	0.55
C[C@@H]1CCCCO[C@@H](CN(C)S(=O)(=O)c2cn(C)cn2)[C@@H](C)CN([C@@H](C)CO)C(=O)c2cc(NC(=O)Nc3cccc4ccccc34)ccc2O1	-4.2*
O=C(C1CCCCC1)N1CC(=O)N2[C@H](CO)[C@@H](c3ccc(Br)cc3)[C@@H]2C1	-0.48
CN(C)CC(=O)N1CCCCN2[C@@H](CO)[C@@H](c3ccc(/C=C/c4ccccc4)cc3)[C@@H]2C1	-12*
O=C(CC1CC1)N1CC(=O)N2[C@H](C1)[C@H](c1ccc(C#Cc3ccc(F)cc3)cc1)[C@@H]2CO	-1.7
Cc1cccc(-c2ccc([C@@H]3[C@@H](CO)N4CCCCN(S(=O)(=O)c5cccc(C)c5)C[C@H]34)cc2)c1	3.6
SMILES	IDE exosite inh
CN1C(=O)c2cc(NC(=O)C3CCOCC3)ccc2OC[C@@H]2O[C@H](CC(=O)NCCc3ccncc3)CC[C@@H]21	-1.2
COc1cccc(-c2ccc(C3[C@@H]4CN(C(=O)c5ccc(F)cc5)C[C@H]3N4)cc2)c1 (stereo partly specified)	1.8
N#C[C@@H]1[C@@H](c2ccccc2)[C@@H](CO)N1C(=O)c1cccnc1	6.3
O=C(C[C@H]1CC[C@H](NC(=O)c2cccnc2)[C@H](CO)O1)NCc1ccc(Cl)c(Cl)c1	1.2
CCc1sc(N2[C@@H](C#N)[C@@H](c3ccccc3-c3ccc(F)cc3)[C@@H]2CO)nc1C	0.81
COC(=O)C[C@@H]1C[C@H]2c3cc(N)ccc3O[C@H]2[C@@H](CO)O1	-0.54
O=C(CC1CC1)N1CC(=O)N2[C@@H](CO)[C@@H](c3ccc(C#Cc4cccc(F)c4)cc3)[C@@H]2C1	-0.61
